Records with an inconclusive call do not appear. Active and inactive are the calls of the source.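 How the source made its calls, unless noted: active means at least 20% inhibition of 6-phosphogluconate dehydrogenase activity; inactive means the rest.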
Columns and labels:
[1] = stimulators of insulin release from INS-1E, primary screen, cell-based, 5 mM glucose, NPC library (AID 1117329;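 active means compound raises insulin release from rat beta cells at 5 mM glucose, no numeric limit stated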); conditions: rat INS-1E insulin secretion, at 10 µM, stronger effect = higher value
[2] = growth inhibition of GSK3B-pretreated HCT116 cells – cell-based, CellTiter-Glo, 0.2 to 20 µM (AID 1117336;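 active means compounds lowering colon cancer cell viability after pretreatment blocking the GSK3B kinase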); conditions: HCT116 viability after GSK3B inhibitor, at 20 µM, stronger effect = higher value
[3] = inhibition of endothelial tube formation, primary screen, imaging, VEGF stimulated, CD31 staining, tube area, NPC library (AID 1117340;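 active means compound that reduces growth-factor-driven endothelial tube area in a mixed cell culture, no cutoff stated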); conditions: VEGF-stimulated ADSC/ECFC co-culture, at 10 µM, stronger effect = higher value
[4] = glucagon-like peptide 1 release enhancers, primary assay, NCI-H716 cell line, NPC library (AID 1117341;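 active means compound raises GLP1 secretion from the human gut endocrine cells, with no numeric limit stated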); conditions: NCI-H716 cells, at 10 µM, stronger effect = higher value
[5] = HCT116 colon cancer cell growth inhibition, primary screen, CellTiter-Glo luminescence, NPC library (AID 1117342;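 active means compounds that lower survival of HCT116 colon cancer cells in the luminescence readout, no numeric limit stated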); conditions: at 20 µM (top of the series)
[6] = CellTiter-Glo luminescent readout of SW480 viability loss, NPC library primary (AID 1117343;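 active means compounds that lower viability of the colon cancer cells in the luminescence readout, with no numeric limit stated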); conditions: CellTiter-Glo luminescence; at 20 µM (top of the series)
[7] = decreased DLD-1 cellular survival, CellTiter-Glo luminescent readout, NPC compound collection, primary HTS (AID 1117346;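 active means compounds that lower survival of DLD-1 colon cancer cells in the luminescence readout, no cutoff given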); conditions: DLD-1 viability, CellTiter-Glo luminescence; at 20 µM (top of the series)
[8] = molecular target: 6-phosphogluconate dehydrogenase, decarboxylating (Homo sapiens) (UniProt P52209); experiment: 6PGD enzyme inhibitors, primary screen, biochemical, human, recombinant enzyme, NADPH absorbance (AID 1159550); conditions: recombinant 6PGD, NADPH absorbance 341 nm; at 10 µM; stronger effect = higher value
Sequence of 6-phosphogluconate dehydrogenase, decarboxylating (Homo sapiens) (P52209 whole entry, looked up): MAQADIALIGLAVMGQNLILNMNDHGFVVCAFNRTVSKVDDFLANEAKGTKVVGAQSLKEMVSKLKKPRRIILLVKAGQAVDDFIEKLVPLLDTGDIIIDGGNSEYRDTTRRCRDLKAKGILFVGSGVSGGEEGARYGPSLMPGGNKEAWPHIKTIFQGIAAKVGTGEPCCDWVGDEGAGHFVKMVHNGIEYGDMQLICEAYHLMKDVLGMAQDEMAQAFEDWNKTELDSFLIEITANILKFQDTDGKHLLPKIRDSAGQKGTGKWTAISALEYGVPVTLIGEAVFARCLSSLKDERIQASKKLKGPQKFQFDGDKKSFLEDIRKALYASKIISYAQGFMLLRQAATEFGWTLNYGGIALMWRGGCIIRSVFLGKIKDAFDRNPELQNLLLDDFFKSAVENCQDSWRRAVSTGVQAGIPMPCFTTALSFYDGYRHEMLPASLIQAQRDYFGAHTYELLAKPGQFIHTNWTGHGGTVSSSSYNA

[9] = modulation of C. elegans fzo-1 (AID 1259413; call rule not given here;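 further: fzo-1 mutant C. elegans worms in liquid wells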); conditions: C. elegans fzo-1 modulator screen, mean read-out; stronger effect = higher value
[10] = differential killing of epithelial or mesenchymal cells, primary screen, imaging, PC-3E GFP, TEM4-18 mCherry, co-culture (AID 1345086;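 active means compounds killing one labelled cell type while sparing the other, by normalised counts and ratio limits, not self-fluorescent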;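 on all read-outs here: cells exposed to compound for 72 h before imaging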;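 on red/green cell ratio (normalised): normalised mesenchymal count divided by normalised epithelial count so high means epithelial killing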); conditions: imaging cell counts, at 1 µM; for red/green cell ratio (normalised): actives lie on both sides, counts scaled to control wells, 1 = unselective
[11] = growth inhibition of DIPG glioma cells, dose response, cell-based, SU-DIPG-XIII, MIPE4.0, CellTiter-Glo, qHTS (AID 1347061; cut-off not given, nearly all actives have AC50 up to about 37 µM;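 further: cells exposed to compound for 48 hours before readout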); conditions: SU-DIPG-XIII viability, CellTiter-Glo ATP luminescence
[12] = growth inhibition of DIPG glioma cells, dose response, cell-based, JHH-DIPG-1, MIPE4.0, CellTiter-Glo, qHTS (AID 1347062; cut-off not given, nearly all actives have AC50 up to about 27 µM); conditions: JHH-DIPG-1 viability, CellTiter-Glo ATP luminescence
[13] = growth inhibition of DIPG glioma cells, dose response, cell-based, SU-DIPG-IV, MIPE4.0, CellTiter-Glo, qHTS (AID 1347063; cut-off not given, nearly all actives have AC50 up to about 30 µM;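 further: compound exposure lasted 48 hours before the viability readout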); conditions: SU-DIPG-IV viability, CellTiter-Glo ATP luminescence
[14] = measured here: epithelial PC-3E GFP cell survival
[15] = measured here: mesenchymal TEM4-18 mCherry cell survival

| Compound | insulin secretion stimulation [1] | viability decrease [2] | tube area decrease [3] | GLP1 secretion stimulation [4] | inhibition of viability [5] | viability decrease (inhibition) [6] | viability decrease (inhibition) [7] | inhibition [8] | mean signal [9] | red/green cell ratio (normalised) [10] | normalised cell number [10, 14] | normalised cell number [10, 15] | outcome [11] | outcome [12] | outcome [13] |
| --- | --- | --- | --- | --- | --- | --- | --- | --- | --- | --- | --- | --- | --- | --- | --- |
| Cc1ncc([N+](=O)[O-])n1CCO | -1.4% (inactive) | 55.6% (active) | -14.9% (inactive) | -0.3% (inactive) | 18.5% (inactive) | 75.1% (active) | 55% (active) | -20.7% (inactive) | 239 (inactive) | 1.23 (inactive) | 0.93 | 1.13 | inactive | inactive | inactive |
| COc1cccc(OC)c1C(=O)N[C@@H]1C(=O)N2[C@@H]1SC(C)(C)[C@@H]2C(=O)O | 0.6% (inactive) | -3.9% (inactive) | -4.7% (inactive) | -0.3% (inactive) | -7% (inactive) | 17.4% (inactive) | -4.8% (inactive) | 17.4% (inactive) |  | 1 (inactive) | 1.16 | 1.15 |  |  |  |
| Oc1c(Cl)cc(Cl)c(Cl)c1Cc1c(O)c(Cl)cc(Cl)c1Cl | -3.4% (inactive) | 117% (active) | 108% (active) | 17.4% (inactive) | 124% (active) | 149% (active) | 101% (active) | -10.3% (inactive) | 211 (inactive) | 0.64 (inactive) | 0.83 | 0.53 |  |  |  |
| CC(=O)O[C@]1(C(C)=O)CC[C@H]2[C@@H]3C=C(Cl)C4=CC(=O)CC[C@]4(C)[C@H]3CC[C@@]21C | 0% (inactive) | 56.2% (active) | 22.4% (inactive) | 1.3% (inactive) | 52.6% (active) | 57.1% (active) | 7.1% (inactive) | -12% (inactive) |  |  |  |  |  |  |  |
| CCCCOc1cc(C(=O)NCCN(CC)CC)c2ccccc2n1 | 1.6% (inactive) | -47.5% (inactive) | 3.5% (inactive) | 7.7% (inactive) | 45.3% (inactive) | 49.2% (inactive) | 29.5% (inactive) | -0.88% (inactive) |  | 0.94 (inactive) | 1.33 | 1.25 |  |  |  |
| CC[N+](C)(C)Cc1ccccc1Br | 2.5% (inactive) | -18.7% (inactive) | 10% (inactive) | -3% (inactive) | 27.2% (inactive) | -1.6% (active) | 10.8% (inactive) | -1.68% (inactive) |  |  |  |  |  |  |  |
| C[n+]1ccccc1/C=N/O | 2.2% (inactive) | 15.7% (inactive) | -4.4% (inactive) | -3.1% (inactive) | 1.77% (inactive) | -3.4% (inactive) | 0.4% (inactive) | -6.73% (inactive) | 252 (inactive) | 0.85 (inactive) | 1.37 | 1.16 |  |  |  |

— PubChem BioAssay
